An excerpt weighted towards active compounds, which were near 0.87% of everything screened.
TDP1 inh: blocks human tyrosyl-DNA phosphodiesterase 1. Q9NUW8. recombinant TDP1, AlphaScreen DNA substrate cleavage. Potency, µM (series often up to 130 µM), for the others: top-dose activity change, negative = inhibition, hits mostly inhibitors. hit rate 0.28% among 350,000; note: nearly all actives have a fitted effect of over 40% in size
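AlphaScreen read-out: signal falls as enzyme removes the 3' tyrosine-FITC from a 5'-biotinylated DNA oligo (15 nM, 5 min, RT). Enzyme was E. coli-made recombinant Tdp1 at 1 nM, exposed to compound for 15 min beforehand; beads 10 ug/ml, 10 min.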
BLM helicase inh: blocks DNA unwinding by human BLM helicase. P54132. recombinant BLM DNA unwinding, fluorescence dequenching. Potency, µM (series often up to 56.1 µM), for the others: top-dose activity change, negative = inhibition, usual class: inhibitors. hit rate 0.2% among 350,000;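 note: plate controls were vehicle for no effect and no enzyme for full effect; nearly all actives have a fitted effect of over 35% in size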
RGS4 inhibitor: inhibitors of human regulator of G protein signaling 4; P49798; Transcreener GDP fluorescence polarization, RGS4-accelerated GTP hydrolysis; Potency, µM (top dose mostly 114 µM), for the others: at the top dose activity change, negative = inhibition, usual class: inhibitors; hit rate 0.039% among 390,000; AID 504845; note: nearly all actives have a fitted effect of over 75% in size
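MLSMR compounds (23 nl, pin-transferred) preincubated 10 min at room temperature with a 500nM (2x) first reagent, then RGS4 at 900nM (2x) plus Transcreener GDP mix added; fluorescence polarization (620/688 nm) read before and after 90 min at 30 °C.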
RECQ1 inh: RECQ1 (human) helicase inhibition. P46063. RECQ1 DNA unwinding, red fluorescence kinetic read. Potency, µM (series often up to 57.3 µM), without a hit: top-dose activity, negative = inhibition, hits mostly inhibitors. hit rate 0.54% among 240,000. AID 2549;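 note: plate controls were vehicle for no effect and no enzyme for full effect; nearly all actives have a fitted effect of over 30% in size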
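50 nM RECQ1T1 preincubated 15 min with compound in Tris pH 8.0 buffer with MgCl2, DTT, Tween-20 and 2.5 ug/ml poly(dI-dC); started with 200 nM TAMRA/BHQ-2 forked duplex and 2 mM ATP. Unwinding read as fluorescence (525/598 nm), two reads 2 h apart.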
APEX1 inh: blocks human APE1 abasic DNA cleavage. P27695. recombinant APE1, TAMRA/BHQ-2 abasic DNA cleavage fluorescence. Potency, µM (highest dose often 65.8 µM), without a hit: at the top dose activity change, negative = inhibition, actives largely listed as inhibitors. hit rate 0.35% among 350,000. AID 2517;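 note: plate controls were vehicle for no effect and reference inhibitor for full effect; nearly all actives have a fitted effect of over 55% in size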
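Kinetic fluorescence read (525 ex/598 em nm, three reads 60 s apart) of AP-site incision; signal = third minus first read. Enzyme 0.75 nM, dual-labelled THF duplex 50 nM, compound preincubation 15 min RT.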
KAT2A inh: blocks human GCN5L2 histone acetyltransferase; GCN5L2 HAT assay, ThioGlo1 CoA-SH fluorescence; Potency, µM (highest dose often 58.9 µM), without a hit: top-dose activity change, negative = inhibition, most hits filed as inhibitors; hit rate 0.21% among 390,000
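GCN5L2 (20nM final) in 50mM HEPES, 0.1mM EDTA pH 7.5, 0.01% Tween-20 was preincubated 15 min at room temperature with compound, then given ThioGlo1 (50uM), H3(1-25) peptide (75uM) and acetyl-CoA (70uM); CoA-thiol fluorescence (Ex340/Em540) was read at 0 and 20 min.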
The depositor's hits bear a star; i = inactive; ? = inconclusive; / = no result given; ! = not confirmed by another sample; [ ] = remark or other dose. Calls come from the whole dose curve; as a rule, active = well fitted curve in the direction sought with a large enough effect; inconclusive = small, poorly fitted or top-dose-only effect, or another doubt; inactive = no such curve, though single readings can be large; an effect the other way counts as inactive or inconclusive. Unless noted, % is set by controls: 0 for no effect and ±100 for the full control effect; potency is the fitted concentration of half-maximal effect.

SMILES	TDP1 inh	BLM helicase inh	RGS4 inhibitor	RECQ1 inh	APEX1 inh	KAT2A inh
CN(CC(=O)Nc1c(Cl)cccc1Cl)C(=O)c1cccc(S(=O)(=O)NCc2ccccc2)c1	1%	/	-4%	/	11%	-1%
CCN1CCN(C(c2ccc(SC)cc2)c2c(O)cc(C)n(Cc3ccco3)c2=O)CC1 (stereo not drawn)	8%	-4%	-2%	/	/	-7%
C[n+]1cccc2cccc([O-])c21	40µM*	25µM*	-32%	?	0%	?
COc1cc2c(-c3ccc(O)cc3)nc3c(c(C)nn3-c3ccccc3)c2cc1OC	?	14µM*	?	-1%	4%	-6%
COc1ccccc1NCCC(=O)O	-7%	0%	20%[11.4 µM]	i	4%	-8%
CC(C)(C)n1ncc2c(=O)n(Cc3cccc(C(F)(F)F)c3)cnc21	/	/	/	/	-4%	/
COc1cc(C)c2c(c1C=O)Oc1c(c(C)c(O)c3c1C(O)OC3=O)OC2=O (stereo not drawn)	/	-2%	-20%	14µM*	13µM*	-24%
CC1=C(C#N)C(=O)N(C2CCS(=O)(=O)C2)C(=O)/C1=C\c1ccc(C)o1 (stereo not drawn)	-10%	?	/	22µM*	18µM*	?
Cc1csc(C(=O)O)c1-n1cccc1	13µM*	-3%	-5%[56.9 µM]	-21%	?	-2%
CC(C)N1C(=O)S/C(=C\c2ccc(-c3ccc(Cl)c(C(=O)O)c3)o2)C1=O	25µM*	1%	-49%	/	-24%	-23%
CCCCN(C)C1=CC2=CC(=C(C#N)C#N)CCC2CC1 (stereo not drawn)	5%	13µM*	2%	14µM*	6%	-5%
CC12C=C(/C=C/C=C/c3ccco3)C(C)(C1)C(/C=C/c1ccco1)CC2=O (stereo not drawn)	2µM*	-3%[12.4 µM]	/	1.4µM*	?	/
Cn1ncc([N+](=O)[O-])c1C(=O)Nc1ccc(-c2nc3ccccc3[nH]2)cc1	3%	-6%	14%	?	-3%	-13%
COc1ccc(S(=O)(=O)Nc2cccc3cccnc23)c([N+](=O)[O-])c1	1%	/	-13%	/	/	/
Cc1c(CCC(=O)O)c(=O)oc2cc3occ(C(C)(C)C)c3cc12	2%	-1%	8%	-2%	1%	-11%
O=C1[C@@H]2[C@H]3CC[C@H](C3)[C@@H]2C(=O)N1O	/	3%	18%	3%	?	-1%
CCCNc1nc(C#N)nc(Nc2ccccc2)n1	6%	-11%	/	-7%	-1%	/
O=c1c(O)c(-c2cc(O)c(O)c(O)c2)oc2cc(O)ccc12	/	-27%	/	4.5µM*	0.28µM*	?
Cc1ccccc1-n1c(SCC(=O)c2cc(C)n(C)c2C)nnc1-c1cccnc1	7%	-9%	-12%	-13%	3%	-7%
CCCCc1nc2c(c3c1C[C@H](C)OC3)CN(C(=O)Cc1cccs1)CC2	9%[12.3 µM]	4%[12.4 µM]	/	i[11.5 µM]	14%[12.4 µM]	/
Cc1nc2ccc(S(=O)(=O)N3CCN(S(=O)(=O)c4c(F)cccc4F)CC3)cc2s1	-4%	/	/	/	/	/
COc1cc(O)c(C(C)=O)c(CC(=O)O)c1	/	3%	4%	?	8.9µM*	-11%
Cc1ccc(C)c(NC(=O)CN(C)C(=O)c2cccc(-n3cccc3)c2)c1	3%[0.505 µM]	/	-19%	/	3µM*	-17%
Cc1ccc(S(=O)(=O)Nc2ccc(N3CCOCC3)nc2)cc1	-2%	-19%	-3%	i	0%	9%
Cc1[nH]n(-c2ccccc2)c(=S)c1C=Nc1ccc([N+](=O)[O-])cc1	9%	-1%	?	-16%	1%	7.9µM*
SMILES	TDP1 inh	BLM helicase inh	RGS4 inhibitor	RECQ1 inh	APEX1 inh	KAT2A inh
O=C1C(=O)c2ccc(-c3ccccc3)cc2-c2ccccc21	2%[56.1 µM]	8.9µM*	-41%	-7%	1%	-6%
COCC(C)NC(=O)C(C)N1c2cccc3cccc(c23)S1(=O)=O (stereo not drawn)	20µM*	-1%	-8%	/	-12%	-13%
O=[N+]([O-])c1ccc(CNc2ccc(F)cc2)s1	8%	-13%	-9%	/	18%	-17%
CSc1ccccc1NC(=O)c1cc2c(=O)n3ccccc3nc2s1	0%	-4%	-11%	/	-3%	?
CCOC(=O)C(C)Sc1ccc2nnc(-c3ccc(OCC)cc3)n2n1 (stereo not drawn)	2%	/	13%	/	/	/
COc1ccc(-c2nc3c(c(SCC(=O)Nc4ccccc4OC)n2)Cc2cccc(C)c2O3)cc1	4%	-6%	-5%	/	/	1%
CC[C@]12c3[nH]c4cc(CCC(=O)N(C)C)ccc4c3CCN1C(=O)[C@@H](CC(=O)NCCCOC)C[C@@H]2C(=O)N1CCN(C(=O)C2CC2)CC1	-8%[56.1 µM]	/	-38%	/	21µM*	1%
CSc1ccc(/C=C(\C(=O)O)c2ccc(S(=O)(=O)N3CCCC3)s2)cc1	28µM*	/	-13%	/	-44%	-25%
COC1=C(N)C(=O)c2nc(-c3nc(C(=O)O)c(C)c(-c4ccc(OC)c(OC)c4O)c3N)ccc2C1=O	-3%	3.5µM*	-43%	-17%	-10%	49%
O=C1C=CC(=O)c2c(O)c(Cl)c(Cl)c(O)c21	-3%	?	/	-7%	-7%	20µM*
COc1ccc(OC)c(-c2csc(NC(=O)COC(=O)c3ccc(NC(=O)CC#N)cc3)n2)c1	-1%	/	1%	/	15µM*	?
S=c1nc[nH]c2nc[nH]c12	32µM*	-2%	?	i	47%	?
O=C(N/N=C/c1cn(-c2ccccc2)nc1-c1ccc2c(c1)OCCO2)c1ccncc1	50µM*	-15%	-46%	-14%	-9%	-17%
CC1CCC2(C1)N=C(Nc1nc3ccccc3o1)NC1=C2C(=O)CCC1 (stereo not drawn)	1%	/	/	/	/	/
Cc1cccc(-c2nn(C(=S)Nc3ccccc3)cc2-c2ccnc3ccccc23)n1	10%	4%	/	-14%	-3%	0%
COc1ccc2cc3cc(C(=O)NCc4ccco4)oc3nc2c1	50µM*	-15%	5%	-16%	?	-4%[0.501 µM]
Nc1nc(=S)c2ncn([C@@H]3O[C@H](CO)[C@@H](O)[C@H]3O)c2[nH]1	/	/	-48%	/	19%	-14%
c1nc(NC2CCCCCC2)c2[nH]cnc2n1	5%	4%	-10%	-2%	141µM*	4%
COc1ccc(-c2csc(NC(=O)c3cc(-c4cccs4)nc4ccccc34)n2)c(OC)c1	3%	-3%	-5%	-8%	0%	-9%
CCN1CCCc2cc(CN(CCN3CCOCC3)C(=S)Nc3ccc(OC)cc3)ccc21	3%	0%	18%	-6%	6.3µM*	-6%
CC(=O)C1=C(c2ccccc2)NC(=O)NC1c1ccc(O)c(O)c1 (stereo not drawn)	-5%	-8%	29%	-3%	40µM*	-4%
CCn1c(C)nc2cc(C(=O)N/N=C/c3ccc(OC)cc3)ccc21	3%	4%	-22%	i	-5%	-17%
COc1cccc(S(=O)(=O)N2CCN(S(=O)(=O)c3ccc4c(c3)OCCO4)CC2)c1	2%	/	/	/	/	/
